# Assay results published in the supplement of paper PMC9135407.
# “And” between values parts separate entries of the source, which are not always exact repeats. Equal values may be shown once. Where a name gives a salt, the structure may show the parent alone. The campaign covered roughly 5,800 compounds. About 620 (11%) showed activity. Many of the other results were omitted from the sample, so actives are more common in it than they were. Unmarked numbers belong to inactive results.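 The calls were made as follows: active = score above a cut-off or among the top three wells of a plate; in these data no inactive exceeds 0.85.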
# System: primary human hepatic stellate cells (donor 1)
# Assay: scaled lipid accumulation score (0 = DMSO-like, 1 = nortriptyline-like); higher = stronger HSC inactivation (lipid re-accumulation), active = hit call of the paper
# Details: 48 h
# [1] = library stock concentration: 10 mM
# [2] = library stock concentration: 1 mM
# [3] = library stock concentration: 3.33 mM
# [4] = library stock concentration: 80 uM
# [5] = library stock concentration: 400 uM
# [6] = library stock concentration: 2 mM
compound,measurement,setting,value
C(=C/CCNC)(/c1c2cccc1)\c3c(cccc3)CC2.Cl [Nortriptyline hydrochloride],scaled lipid accumulation score,[1],1.04 (active)
N[C@H]1CCN(O)C1=O,scaled lipid accumulation score,[1],≤ 0
NCc1cccc2ccncc12 [8-Isoquinoline methanamine (hydrochloride)],scaled lipid accumulation score,[2],0.003
CCCCCCNC(=O)Nc1ccc(S(=O)(=O)Nc2ccc(CCNC[C@H](O)COc3ccc(O)cc3)cc2)cc1,scaled lipid accumulation score,[1],0.462
O=C(O)CCCCCC[C@H]1C(=O)C[C@@H](O)[C@@H]1/C=C/[C@@H](O)Cc1ccccc1 [16-phenyl tetranor Prostaglandin E1],scaled lipid accumulation score,[2],0.017
CCCCCCCCCCCCCCCC(=O)OC[C@H](COP(=O)([O-])OCC[N+](C)(C)C)OC(=O)CCCC(=O)/C=C/C(=O)O,scaled lipid accumulation score,[2],0.034
O=C1C(Cl)=C(N2CCOCC2)C(=O)N1c1ccc(Cl)c(Cl)c1,scaled lipid accumulation score,[3],≤ -0.009
same,scaled lipid accumulation score,[1],≤ 0
COCC(=O)NC/C=C/c1ccc2ncnc(Nc3ccc(Oc4ccc(C)nc4)c(C)c3)c2c1 [listing 1 of 2 here],scaled lipid accumulation score,[1],1.46 (active)
COc1ccc(Nc2ncnc3ccc(OC)cc23)cc1 [MPMQ hydrochloride],scaled lipid accumulation score,[1],0.051
COCC(=O)NC/C=C/c1ccc2ncnc(Nc3ccc(Oc4ccc(C)nc4)c(C)c3)c2c1 [listing 2 of 2 here],scaled lipid accumulation score,[4],≤ 0
same,scaled lipid accumulation score,[5],≤ 0 and ≤ -0.005
same,scaled lipid accumulation score,[6],≤ 0 and ≤ -0.005
same,scaled lipid accumulation score,[1],0.108
NC1=NCCN1CC(=O)O [Cyclocreatine],scaled lipid accumulation score,[1],≤ 0
CCCCCCCCCCCCCCCC(=O)NCCS(=O)(=O)O [N-Palmitoyl Taurine],scaled lipid accumulation score,[2],≤ 0
CCCS(=O)(=O)Nc1ccc(F)c(C(=O)c2c[nH]c3ncc(Cl)cc23)c1F [listing 1 of 2 here],scaled lipid accumulation score,[4],≤ 0
same,scaled lipid accumulation score,[5],≤ 0 and 0.028
same,scaled lipid accumulation score,[6],≤ 0 and 0.042
same,scaled lipid accumulation score,[3],≤ 0
same,scaled lipid accumulation score,[1],≤ 0
CCCS(=O)(=O)Nc1ccc(F)c(C(=O)c2c[nH]c3ncc(Cl)cc23)c1F [listing 2 of 2 here],scaled lipid accumulation score,[1],1.16 (active)
"CCCS(=O)(=O)Nc1ccc(F)c(C(=O)c2c[nH]c3ncc(-c4ccc(Cl)cc4)cc23)c1F [Vemurafenib (PLX4032, RG7204)]",scaled lipid accumulation score,[3],≤ 0
same,scaled lipid accumulation score,[1],≤ 0
Cc1noc(-c2ccc(CSCCC(=O)O)cc2)c1NC(=O)OC(C)c1ccccc1Cl (configuration not stated),scaled lipid accumulation score,[3],0.003
same,scaled lipid accumulation score,[1],≤ 0
CCCCCCCOC(=O)Cc1c(C)n(C(=O)c2ccc(Cl)cc2)c2ccc(OC)cc12 [Indomethacin heptyl ester],scaled lipid accumulation score,[2],0.015
